Where “and” joins values, the source holds several entries; their conditions need not be identical. Equal entries are not always repeated. Inconclusive results are not listed. Unmarked numbers belong to inactive results. Calls of active or inactive are those of the source. The call rests on the fitted dose curve; in most records, active means well fitted activation curve with a large enough effect in the signal ratio; inconclusive means small, poorly fitted or top-dose-only effect, or a change in a side signal; inactive means flat fitted curve, though single readings scatter; the % refers to the signal ratio.
test: qHTS assay for small molecule activators of the nuclear factor-kappa B (NF-kB) signaling pathway (AID 651749); details: NF-kB-bla ME-180 cells, beta-lactamase FRET ratio, 16 h; activation: stronger effect = higher value; on activation: series mostly up to about 77 µM; % of control where 0% means no effect
Excerpt: National Center for Advancing Translational Sciences [NCATS] NIH Chemical Genomics Center [NCGC] U.S. Environmental Protection Agency [EPA] National Institutes of Environmental Health Sciences [NIEHS] National Toxicology Program [NTP] Assay Overview: Transcription factors and their stimulated target gene expression play pivotal roles across many cellular processes including responses to environmental stimuli. Proper regulation of associated pathways is critical to maintain cell health and function. Constitutive activation of transcription factor pathways has been implicated in tumors as it may block cellular functions such as apoptosis and lead to invasion and metastasis. One important transcription factor that stimulates gene expression in response to cytokines, UV radiation, and other stimuli is nuclear factor-kappa B (NF-kB). To measure activation of the NF-kB pathway, the NF-kB-bla ME-180 cell line stably expressed beta-lactamase reporter gene under the regulation of a NF-kB response element was obtained from Invitrogen. This assay allows measurement of the NF-kB pathway activity induced by compounds in a ME-180 cell line. This system quantitates NF-kB activity using a FRET-based assay system where beta-lactamase expression disrupts FRET, allowing for fluorescent measurement of activity.
Assay Protocol Summary: For toxicology screening, 2,000 cells in 5 uL/well were dispensed into black, clear-bottom 1536-well plates using a Multidrop Combi (Thermo Scientific) dispenser. Following transfer of 23 nL compound or DMSO vehicle by a pin tool, the plates were incubated 16 hr at 37C and 5% CO2.
Potency means the concentration at half of the fitted maximal effect.

Row | SMILES | activation | Potency
1 | O=C(CCl)c1ccccc1 | 0.721% | 
2 | CCN(CC)c1nc(C)cc(OP(=S)(OC)OC)n1 | 0.586% | 
3 | CC(C)N(C(=O)SCC(Cl)=C(Cl)Cl)C(C)C | -1.22% | 
4 | Cc1c(F)c(F)c(COC(=O)C2C(/C=C(\Cl)C(F)(F)F)C2(C)C)c(F)c1F (stereo not given) | -3.24% | 
5 | O=C(O[C@@H]1Cc2c(O)cc(O)cc2O[C@@H]1c1cc(O)c(O)c(O)c1)c1cc(O)c(O)c(O)c1 |  | 12.6 µM (active)
6 | CCOc1nc(F)cc2nc(S(=O)(=O)Nc3c(Cl)cccc3Cl)nn12 | 0.211% | 
7 | CCCN(CC)CC1COC2(CCC(C(C)(C)C)CC2)O1 (stereo not given) | -1.56% | 
8 | CCC(C)n1c(=O)[nH]c(C)c(Br)c1=O (stereo not given) | 0.0195% | 
9 | Cc1cc(C)nc(NC(=O)NS(=O)(=O)c2ccccc2C(=O)OC2COC2)n1 | 1.32% | 
10 | Cc1cc(Cl)ccc1O[C@H](C)C(=O)O | 0.599% | 
11 | CCCCCCCCCCCCCCC(Br)C(=O)O (stereo not given) | 5.98% | 
12 | Cc1ccc(-c2c(Cl)nc(C#N)n2S(=O)(=O)N(C)C)cc1 | 2.86% | 
13 | N#Cc1cc(I)c(O)c(I)c1 | 1.07% | 
14 | CC(C)N1C(=O)N(c2ccccc2)CSC1=NC(C)(C)C | 0.243% and -2.38% | 
15 | CC(C)N(C(=O)COc1nnc(C(F)(F)F)s1)c1ccc(F)cc1 | -1.4% | 
16 | CCOP(=S)(OCC)Oc1ncn(-c2ccccc2)n1 | 2.03% | 
17 | Cn1cc(-c2ccccc2)c(=O)c(-c2cccc(C(F)(F)F)c2)c1 | -0.874% | 
18 | CCOc1nc(C(Cl)(Cl)Cl)ns1 | 0.185% | 
19 | COC(=O)c1sccc1S(=O)(=O)NC(=O)Nc1nc(C)nc(OC)n1 | -1.57% | 
20 | Clc1ccc(-c2cc(Cl)c(Cl)cc2Cl)cc1Cl | 5.08% | 

Row | SMILES | activation | Potency
21 | ClC1=C(Cl)C2(Cl)C3C4OC4C(Cl)C3C1(Cl)C2(Cl)Cl (stereo not given) | 4.48% | 
22 | CCC[CH2][Sn]1([CH2]CCC)[O]C(=O)C=CC(=O)[O]1 | -3.15% | 
23 | CCCCOC(=O)[C@@H](C)Oc1ccc(Oc2ccc(C#N)cc2F)cc1 | 0.919% | 
24 | Nc1cccc(Cl)c1Cl | -2.53% | 
25 | C/C(=N\NC(=O)Nc1cc(F)cc(F)c1)c1ncccc1C(=O)O | 0.367% and -2.66% | 
26 | Cc1cc(C)nc(Nc2ccccc2)n1 | -2.63% | 
27 | O=C(O)COc1ccc(Cl)cc1 | -0.213% | 
28 | COP(=O)(OC)O/C(=C\Cl)c1cc(Cl)c(Cl)cc1Cl | -1.17% | 
29 | C=CC(=O)NCO | 0.439% and -0.866% | 
30 | Cc1cccc2sc3nncn3c12 | 0.0956% | 
31 | COC(=O)c1ccccc1S(=O)(=O)NC(=O)N(C)c1nc(C)nc(OC)n1 | -0.341% | 
32 | O=[N+]([O-])c1ccc(Nc2ccccc2)cc1 | 0.166% | 
33 | CCOP(=O)(OCC)Oc1ccc2c(C)c(Cl)c(=O)oc2c1 | 0.977% | 
34 | CCOP(=S)(OCC)Oc1cnc2ccccc2n1 | -0.487% | 
35 | CC1(C)CON(Cc2ccccc2Cl)C1=O | 0.414% | 
36 | CCOP(=S)(OCC)SC(CCl)N1C(=O)c2ccccc2C1=O (stereo not given) | -1.92% | 
37 | CC[C@H]1CCCC(O[C@H]2CC[C@H](N(C)C)[C@@H](C)O2)[C@@H](C)C(=O)C2=C[C@@H]3[C@@H](C=C[C@@H]4C[C@@H](O[C@@H]5O[C@@H](C)[C@H](OC)[C@@H](OC)[C@H]5OC)C[C@@H]34)[C@@H]2CC(=O)O1 (stereo not given in full) | -0.423% | 
38 | Brc1ccc(Oc2ccccc2)cc1 | -2.79% | 
39 | Nc1ccccc1C(=O)OCCc1ccccc1 | 0.217% | 
40 | Clc1ccc([C@@]2(Cn3cncn3)C[C@@H](Br)CO2)c(Cl)c1 | -2.08% | 

Source: PubChem BioAssay (NCATS)
